A selection: hits, their analogues and other compounds. The true share with any hit is near 5.7%.
ATXN2 expr inh: Primary qHTS for Inhibitors of ATXN expression; Potency, µM (doses to about 57 µM), usual class: inhibitors; HEK-293 ATXN2-luciferase reporter, luminescence, 24 h; 0.72% of 360,000 active; note: nearly all actives have a fitted effect of over 55% in size
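qHTS (up to 57 uM final) was run with 24 h compound exposure of reporter cells at 37 °C. Each well was multiplexed: SteadyGlo luminescence measured ATXN2-luciferase expression after a fluorogenic Gly-Phe-AFC viability readout (25 uM final).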
TGFb inhibitor: qHTS for Inhibitors of TGF-b | HepG2 CAGA-GFP TGF-b/SMAD3 reporter, GFP fluorescence, 18 h; TGF-beta stimulated, 500 pg/mL final | Potency, µM (top dose mostly 46.1 µM), usual class: inhibitors | 1.2% of 410,000 active; note: nearly all actives have a fitted effect of over 65% in size
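Read-out: total well GFP (ex488/em500-530) summed from mean per-cell fluorescence. Cells: HEPG2 CAGA-GFP, 1% FBS DMEM, 18 h at 37 degrees C with 500 pg/mL final TGF-beta. Unstimulated wells served as the full-inhibition control; stimulated DMSO wells = 0%.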
HepG2 tox: qHTS for Inhibitors of TGF-b: Cytotox Counterscreen. HepG2 CAGA-GFP viability, ATP luminescence, 18 h. Potency, µM (top dose mostly 46.1 µM), most hits filed as cytotoxic. 0.76% of 410,000 active
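CellTiter-Glo luminescence gave cytotoxicity after 18 hours at 37 degrees C. The cells were HepG2 CAGA-GFP in 1% FBS DMEM, stimulated with 500 pg/mL TGF-beta after compound addition. %Activity was normalised to no-cell wells (complete cell-killing) and DMSO (no toxicity), and curves were fitted and classified.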
S2 tox: Viability Counterscreen for Primary qHTS for Inhibitors of ATXN expression | S2 cells (HEK-293 line with an ATXN2-luciferase reporter) viability, CellTiter-Fluor protease fluorescence, 24 h | Potency, µM (highest dose often 56.7 µM), most hits filed as cytotoxic | 0.49% of 400,000 active | AID 651635, 2014; note: nearly all actives have a fitted effect of over 40% in size
IL-1B inflam inh: qHTS for Inhibitors of Inflammasome Signaling: IL-1-beta AlphaLISA Primary Screen; 4.7% of 360,000 active; activity change, % at 57.5 µM; THP-1 LPS/ATP IL-1B secretion, AlphaLISA, 16 h; active compounds read low; AID 743279, 2014; in the data active = activity change below about -50%; inconclusive = mostly about -30% to -49%
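THP-1 cells pretreated 1 hr with compounds (up to 57.5 uM final), then stimulated with LPS (250 ng/mL final) plus ATP (1.25 mM final); secreted IL-1B measured by AlphaLISA after 16 hr, decreased signal indicating inhibition.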
Hits are given with their value; 0 = inactive; ? = inconclusive; - = no result shown; ! = a repeat was not active. Unless noted, calls come from the whole dose curve; as a rule, active = well fitted curve in the direction sought with a large enough effect; inconclusive = small, poorly fitted or top-dose-only effect, or another doubt; inactive = no such curve, though single readings can be large; an effect the other way counts as inactive or inconclusive.

SMILES	ATXN2 expr inh	TGFb inhibitor	HepG2 tox	S2 tox	IL-1B inflam inh
CCOC(=O)c1cnc2ccc(C)cc2c1Sc1ccccc1	0	0	0	0	0
Cc1cc(C)c2c(c1)C(=O)/C(=C/c1ccc(C(=O)O)cc1)CC2	0	0	0	0	0
Cc1ccc(C(C(=O)NC2CCCCC2)N(C(=O)Cc2c[nH]c3ccccc23)c2ccccc2C)o1 (centres undefined)	0	0	0	?	0
Cc1ccc(C)c(NC(=S)N(Cc2ccco2)C(C)c2cccs2)c1 (centres undefined)	0	0	0	0	0
COc1ccccc1Nc1nc(C)c(C(=O)Nc2ccccc2)s1	0	0	0	0	-53
CCCC1=NN2C(=N)/C(=C\c3cc(C)n(-c4cccc(C)c4)c3C)C(=O)N=C2S1	0	0	3.5µM	0	0
Cc1ccn2cc(C(=O)Nc3ccc4c(c3)OCCO4)nc2c1	0	0	0	0	-89
CC(C)C1Nc2c(O)cc(Cl)c([N+](=O)[O-])c2C2C=CCC21 (centres undefined)	?	12.6µM	0	?	0
CC(=O)c1ccc(-c2ccc(C(=O)Nc3nc(-c4ccccn4)cs3)o2)cc1	0	13µM	0	0	0
CCn1cc(CN2CCCC(C(=O)c3ccc(-c4ccccc4)cc3)C2)cn1 (centres undefined)	?	0	0	?	-90
C=C1CCC[C@]2(C)C[C@H]3OC(=O)C(CNCC(OC)OC)[C@H]3CC12 (some centres undefined)	0	0	0	0	-78
CN(CC(O)COc1ccc(OCC(O)CN(C)C2CCCCC2)cc1)C1CCCCC1 (centres undefined)	0	0	0	?	0
CCc1ccc(NC(=O)C(C)OC(=O)c2ccc(NS(=O)(=O)c3ccc(C)c([N+](=O)[O-])c3)cc2)cc1 (centres undefined)	0	?	0	?	-76.7
CC(=O)NN1C(=O)c2ccc3c4c(ccc(c24)C1=O)C(=O)N(NC(C)=O)C3=O	-	7.94µM	10µM	-	0
Cc1cc(NC2CCCCC2)nc(NCc2ccccc2)n1	?	14.1µM	0	?	-74.3
CCCNCC1C(Oc2ccc(Cl)cc2Cl)C(=O)N1c1cccc(C)c1C (centres undefined)	-	?	0	?	-53
O=C(OCCOc1ccccc1)c1cc(S(=O)(=O)N2CCOCC2)c(Cl)cc1Cl	-	0	0	?	0
COC(=O)C1=C(C)N(CC2CC2)C(=NCc2cccc(Cl)c2)N[C@H]1c1ccccc1	0	?	0	0	-62
CC(=O)Cn1ncc(Br)c(Br)c1=O	?	?	0	?	-96
CCN(CC)CCOC(=O)c1ccc(N)cc1Cl	-	-	-	0	-
CN(C)c1ccc(C=Nc2ccc(/C=C3\C=Cc4ccccc43)cc2)cc1	-	0	0	-	-
Cc1ccc(NC(C)c2cc(Cl)ccc2O)cc1 (centres undefined)	0	0	11µM	0	0
CCOc1ccccc1OCC(=O)NCc1ccco1	0	0	0	0	0
CCOC(=O)c1c(C)n(C)c2ccc(OCC(O)CN3CCCCCC3)cc12 (centres undefined)	0	0	0	18µM	0
Cc1ccc2c(c1)c1c3n2CCN(CC(O)CNC(C)C)C3CCC1 (centres undefined)	?	0	0	0	-57
SMILES	ATXN2 expr inh	TGFb inhibitor	HepG2 tox	S2 tox	IL-1B inflam inh
Cc1cc2oc3cc(NCCC4CCCN4C)ccc3c(=O)c2cc1C (centres undefined)	?	?	0	-	-85
C/C(=N\NC(=O)c1cccc(O)c1)c1cccc(NC(=O)c2ccc(F)cc2)c1	0	0	0	0	0
NCCc1c(-c2ccccc2)n(-c2ccccc2)c2ccccc12	28µM	?	20µM	?	-97
CCC(=O)NC(c1ccco1)c1cc(Br)c2cccnc2c1O (centres undefined)	5µM	4µM	0	?	-
CCOc1ccccc1NC(=O)Nc1ccc2nc(N3CCN(C)CC3)cc(C)c2c1	?	?	7.94µM	-	-
S=C(NC1CCCC1)N1CCN(C/C=C/c2ccccc2)CC1	0	0	0	0	-66
COc1ccc(-c2csc(N(CCCN(C)C)C(=O)c3ccc(F)cc3)n2)cc1	0	0	0	0	0
O=C(c1ccccc1)N1CCC(c2nc(-c3ccc(S(=O)(=O)NCC4CCCO4)cc3)no2)CC1 (centres undefined)	0	0	0	0	-72.0
Fc1cccc(/C=N/Nc2cc(N3CCOCC3)ncn2)c1	0	0	0	-	-53.2
O=C(N/N=C/c1ccc(N2CCCCC2)o1)c1ccccc1	?	0	0	?	-96
Cc1ccccc1OCC(=O)N/N=C/c1ccc(N2CCOCC2)o1	0	13µM	0	0	?
Cc1ccc2nc(-c3ccccc3)c(Cc3cccc(Cl)c3)n2c1	0	14µM	0	?	0
Cc1nc2cc(C(=O)NCCC3=CCCCC3)ccc2n1-c1ccc(Br)cc1	?	?	0	?	-
CCCCN(CC)CCNC(=O)c1cc2c(-c3ccc(Cl)cc3)nn(C)c2s1	?	?	20µM!	-	-97
CC(/C=N/n1cnnc1)=C\c1ccccc1	0	0	0	0	0
CC(=O)C(=Nc1ccc(Cl)cc1Cl)NNc1cccc(Cl)c1	0	22.4µM	0	0	0
C#C[C@]1(OC(C)=O)CC[C@H]2[C@@H]3CCC4=CC(=O)CC[C@@H]4[C@H]3CC[C@@]21C	-	-	-	0	-
CC(=O)[C@@H]1[C@@H](C(=O)c2ccc(C)cc2)[C@]2(C(=O)Nc3ccccc32)[C@H]2C=Cc3cc(F)ccc3N12	0	0	0	0	-75.3
CC1(C)Cc2c(sc3c2c(=N)n(Cc2ccco2)c(=O)n3CC(=O)Nc2ccc(Cl)cc2)CO1	0	0	0	0	-80

Screens as filed in PubChem.
